Experimental data from PubChem BioAssay (Tox21).
Inconclusive results are not listed. Active and inactive are the calls of the source. Unless noted, the call rests on the fitted dose curve; in most records, active means well fitted curve in the direction sought with a large enough effect in the repeat runs; inconclusive means weak or mixed curves; inactive means no such curve, though single readings can be large; an effect the other way counts as inactive or inconclusive.

Key:
[1] = target: Retinoic acid receptor RXR-alpha (Homo sapiens) (UniProt P19793); experiment: qHTS assay to identify small molecule agonists of the RXR signaling pathway (AID 1159527; calls by dose curve; further: nearly all actives have a fitted effect of over 35% in size)
Sequence of Retinoic acid receptor RXR-alpha (Homo sapiens) (P19793 whole entry, looked up): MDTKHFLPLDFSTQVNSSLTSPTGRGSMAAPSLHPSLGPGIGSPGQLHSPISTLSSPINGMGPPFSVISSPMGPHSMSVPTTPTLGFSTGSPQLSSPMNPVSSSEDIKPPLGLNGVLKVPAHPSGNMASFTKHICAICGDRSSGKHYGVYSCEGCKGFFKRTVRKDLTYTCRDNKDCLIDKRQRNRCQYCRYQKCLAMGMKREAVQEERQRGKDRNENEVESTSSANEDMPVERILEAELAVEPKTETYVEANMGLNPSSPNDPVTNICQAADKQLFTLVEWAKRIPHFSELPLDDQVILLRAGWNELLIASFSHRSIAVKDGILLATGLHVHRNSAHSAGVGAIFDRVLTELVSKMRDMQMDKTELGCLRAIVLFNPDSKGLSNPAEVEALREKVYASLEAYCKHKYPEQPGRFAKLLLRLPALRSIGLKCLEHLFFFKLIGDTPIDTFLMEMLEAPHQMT
In short: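 Compounds in DMSO were added to RXR-alpha-UAS-bla HEK 293T cells kept in 2% charcoal-stripped serum, and incubated 16 hr at 37 C with 5% CO2. Reporter signal came from a 2 hr B/G FRET substrate step.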

[2] = qHTS assay to identify small molecule agonists of the RXR signaling pathway - cell viability counter screen (AID 1159529);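 further: HEK 293T cells carrying an RXR-alpha UAS beta-lactamase reporter; series mostly up to about 77 µM; nearly all actives have a fitted effect of over 50% in size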
In short: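 Counter screen: CellTiter-Glo luminescence. Cells: RXR-alpha-UAS-bla HEK 293T. Medium: 2% charcoal-stripped FBS. Treatment: 16 h, 37 C. Reagent incubation: 30 min, RT.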

[3] = qHTS assay to identify small molecule antagonists of the retinoid acid receptor (RAR) signaling pathway - cell viability counter screen (AID 1159551); further: nearly all actives have a fitted effect of over 35% in size
In short: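 Cytotoxicity counter screen in C3RL4 cells: 6 h compound exposure with 1 uM retinol (final), viability from cellular ATP by luminescence.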

[4] = qHTS assay to identify small molecule antagonists of the retinoic acid receptor (RAR) signaling pathway (AID 1159552; further: nearly all actives have a fitted effect of over 50% in size)
In short: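 Antagonism of retinol-induced RARE reporter activity was measured in C3RL4 cells. Exposure to compounds and 1 uM final retinol lasted 6 hr at 37 C, with luminescence as endpoint.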

[5] = qHTS assay to identify small molecule antagonists of the estrogen related receptor (ERR) signaling pathway from Tox21 library - cell viability counter screen (AID 1224834); further: nearly all actives have a fitted effect of over 30% in size; further: potency means the concentration at half of the fitted maximal effect
In short: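 Cytotoxicity of test substances is gauged in the same ERR cells used for the antagonist screen, after 17.5 h of compound treatment at 37 C, by CellTiter-Fluor fluorescence measured after 30 min.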

[6] = target: Luciferin 4-monooxygenase (Photinus pyralis) (UniProt P08659); experiment: qHTS assay to identify small molecule inhibitors of firefly luciferase (AID 1224835); further: series mostly up to about 120 µM; nearly all actives have a fitted effect of over 25% in size
Sequence of Luciferin 4-monooxygenase (Photinus pyralis) (P08659 whole entry, looked up): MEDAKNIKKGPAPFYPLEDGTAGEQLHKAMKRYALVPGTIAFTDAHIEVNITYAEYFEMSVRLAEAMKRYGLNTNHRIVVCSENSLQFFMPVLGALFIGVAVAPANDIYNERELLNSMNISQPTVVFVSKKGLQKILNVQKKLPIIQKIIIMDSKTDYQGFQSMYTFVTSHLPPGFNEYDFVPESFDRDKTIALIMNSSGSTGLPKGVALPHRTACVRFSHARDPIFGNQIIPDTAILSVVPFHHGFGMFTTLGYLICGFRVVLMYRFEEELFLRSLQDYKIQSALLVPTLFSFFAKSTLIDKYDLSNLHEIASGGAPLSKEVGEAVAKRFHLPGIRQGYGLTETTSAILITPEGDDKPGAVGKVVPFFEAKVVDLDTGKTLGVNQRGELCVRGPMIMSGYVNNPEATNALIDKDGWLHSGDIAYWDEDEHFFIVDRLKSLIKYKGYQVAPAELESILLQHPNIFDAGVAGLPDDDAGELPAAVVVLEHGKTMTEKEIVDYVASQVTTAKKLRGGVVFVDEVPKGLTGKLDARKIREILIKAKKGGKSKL
In short: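 Quantitative HTS format; KM concentrations of both substrates. Purified P. pyralis FLuc activity quantified from luminescence images.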

[7] = qHTS assay to identify small molecule agonists of the constitutive androstane receptor (CAR) signaling pathway - cell viability counter screen (AID 1224836); further: series mostly up to about 92 µM; nearly all actives have a fitted effect of over 45% in size
In short: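 Double-stable HepG2 hepatoma cells (hCAR plus CYP2B6-2.2kb) are treated for 23 h at 37 C with test compounds in 15-point concentration series. PK11195 at 0.75 uM final is co-added. Cell viability is quantified by CellTiter-Fluor.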

[8] = qHTS assay to identify small molecule antagonists of the constitutive androstane receptor (CAR) signaling pathway - cell viability counter screen (AID 1224837); further: series mostly up to about 92 µM; nearly all actives have a fitted effect of over 45% in size
In short: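 Multiplexed cytotoxicity read-out for the CAR antagonist screen: double-stable HepG2-CYP2B6-hCAR cells co-treated with 50 nM CITCO (final) and compound over 15 concentrations, incubated 23 hr, then assessed by CellTiter-Fluor fluorescence.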

[9] = target: Nuclear receptor subfamily 1 group I member 3 (Homo sapiens) (UniProt Q14994); experiment: qHTS assay to identify small molecule antagonists of the constitutive androstane receptor (CAR) signaling pathway (AID 1224838); further: nearly all actives have a fitted effect of over 40% in size
Sequence of Nuclear receptor subfamily 1 group I member 3 (Homo sapiens) (Q14994 whole entry, looked up): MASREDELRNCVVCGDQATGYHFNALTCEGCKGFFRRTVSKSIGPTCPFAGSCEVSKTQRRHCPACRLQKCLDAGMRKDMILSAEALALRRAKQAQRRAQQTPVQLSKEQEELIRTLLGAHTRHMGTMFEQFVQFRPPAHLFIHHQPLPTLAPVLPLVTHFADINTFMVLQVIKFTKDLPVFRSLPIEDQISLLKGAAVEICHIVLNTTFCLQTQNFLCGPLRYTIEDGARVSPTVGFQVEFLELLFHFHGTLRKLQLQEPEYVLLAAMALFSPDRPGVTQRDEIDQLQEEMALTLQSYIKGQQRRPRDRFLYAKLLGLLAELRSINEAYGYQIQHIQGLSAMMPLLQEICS
In short: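 Compounds were titrated across 15 concentrations onto HepG2 cells double-stably expressing hCAR and a CYP2B6-2.2kb reporter, together with 50 nM CITCO (final). After 24 h at 37 C, luciferase activity was measured by luminescence.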

[10] = target: Nuclear receptor subfamily 1 group I member 3 (Homo sapiens) (UniProt Q14994); experiment: qHTS assay to identify small molecule agonists of the constitutive androstane receptor (CAR) signaling pathway (AID 1224839);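 further: HepG2 cells stably carrying human CAR and a CYP2B6 luciferase reporter; series mostly up to about 92 µM; nearly all actives have a fitted effect of over 15% in size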
In short: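 Readout: firefly luciferase luminescence via ONE-Glo. System: HepG2 double-stable for hCAR and CYP2B6-2.2kb. Conditions: 15-point compound titration, PK11195 at 0.75 uM final, 24 h incubation.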

[11] = qHTS assay to identify small molecule antagonists of the estrogen related receptor signaling pathway with the pleiotropic PPARgamma coactivator (PGC) from Tox21 10K library - cell viability counter screen (AID 1224840; active means well fitted cell-killing curve with a large enough effect in the repeat runs, not every such curve was filed as active; further: nearly all actives have a fitted effect of over 40% in size)
In short: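 Step one, plate 2,000 PGC/ERR cells per well; step two, incubate 6 h at 37 C/5% CO2; step three, pin-transfer compounds; step four, incubate 17.5 h; step five, add CellTiter-Fluor and read fluorescence after 30 min.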

[12] = qHTS assay to identify small molecule antagonists of the estrogen related receptor signaling pathway with the pleiotropic PPARgamma coactivator (PGC) from Tox21 10K library (AID 1224841; call rule not given here; further: series mostly up to about 92 µM; actives are mostly falling curves and most rising ones were filed inactive; nearly all actives have a fitted effect of over 50% in size)
In short: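 Antagonism in this quantitative HTS is taken from loss of luciferase signal in PGC/ERR cells. Cells (2,000/well) are treated with compounds in DMSO after a 6 h settling period and read by One-Glo luminescence after 18 h.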

[13] = qHTS assay to identify small molecule agonists of the estrogen related receptor signaling pathway with the pleiotropic PPARgamma coactivator (PGC) from Tox21 10K library (AID 1224842); further: nearly all actives have a fitted effect of over 15% in size
In short: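 PGC/ERR reporter cells (NTP line) were seeded 2,000 per well, rested 6 h at 37 C/5% CO2, then pin-dosed with compounds in DMSO for 18 h at 37 C; luciferase read by One-Glo luminescence after 30 min at room temperature.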

[14] = target: Thyrotropin receptor (Homo sapiens) (UniProt P16473); experiment: qHTS assay to identify small molecule agonists of the thyroid stimulating hormone receptor (TSHR) signaling pathway (AID 1224843; calls by dose curve; further: nearly all actives have a fitted effect of over 45% in size; further: potency means the concentration at half of the fitted maximal effect)
Sequence of Thyrotropin receptor (Homo sapiens) (P16473 whole entry, looked up): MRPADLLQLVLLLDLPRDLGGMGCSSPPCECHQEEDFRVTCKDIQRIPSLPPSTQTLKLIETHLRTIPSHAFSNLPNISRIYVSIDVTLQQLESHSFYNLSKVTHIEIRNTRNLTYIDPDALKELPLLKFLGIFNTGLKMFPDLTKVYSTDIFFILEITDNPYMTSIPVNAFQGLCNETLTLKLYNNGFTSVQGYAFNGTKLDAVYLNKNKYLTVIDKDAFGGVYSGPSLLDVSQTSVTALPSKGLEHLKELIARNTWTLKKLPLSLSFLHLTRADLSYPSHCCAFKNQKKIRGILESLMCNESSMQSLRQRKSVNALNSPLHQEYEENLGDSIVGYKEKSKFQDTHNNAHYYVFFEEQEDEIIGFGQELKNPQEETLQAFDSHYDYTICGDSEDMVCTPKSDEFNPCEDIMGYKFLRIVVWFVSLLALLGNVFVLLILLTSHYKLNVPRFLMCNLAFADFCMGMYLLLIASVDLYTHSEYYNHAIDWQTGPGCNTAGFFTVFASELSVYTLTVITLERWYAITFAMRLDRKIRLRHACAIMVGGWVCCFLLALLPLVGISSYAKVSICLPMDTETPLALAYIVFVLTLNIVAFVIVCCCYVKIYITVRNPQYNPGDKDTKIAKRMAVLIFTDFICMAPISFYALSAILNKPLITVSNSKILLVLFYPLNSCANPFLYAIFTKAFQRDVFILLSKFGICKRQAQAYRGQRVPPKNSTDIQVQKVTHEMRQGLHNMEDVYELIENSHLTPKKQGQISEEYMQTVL
In short: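 TSHR-expressing HEK293 cells (800 per well) were exposed to compounds for 30 min at room temperature. cAMP was then detected by HTRF competition with cAMP-d2 and anti-cAMP cryptate, read after 1 h at room temperature. Fifteen concentrations, triplicate.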

[15] = qHTS assay to identify small molecule antagonists of the estrogen related receptor (ERR) signaling pathway - cell viability counter screen (AID 1224818);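 further: series mostly up to about 46 µM; viability measured after 17.5 h of compound exposure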
In short: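 Cells carrying the ERR pathway reporter were seeded and incubated for 6 hours before compound addition. After a 17.5-hour exposure at 37 C, live-cell protease activity was measured by CellTiter-Fluor fluorescence following 30 minutes of incubation.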

[16] = qHTS assay to identify small molecule antagonists of the estrogen related receptor signaling pathway with the pleiotropic PPARgamma coactivator (PGC) cell viability counter screen (AID 1224822;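 further: series mostly up to about 46 µM; viability read after 17.5 h compound exposure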)
In short: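 Seed PGC/ERR cells (2,000/well); incubate 6 h at 37 C/5% CO2; pin-transfer compounds in DMSO; incubate 17.5 h at 37 C; add CellTiter-Fluor; after 30 min read fluorescence.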

[17] = qHTS assay to identify small molecule agonists of the retinoic acid receptor (RAR) signaling pathway (AID 1159553)
In short: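 Agonist activity was scored in C3RL4 cells bearing a retinoic acid response element luciferase construct. Cells were treated with compounds for 6 hr at 37 C, and luciferase signal was measured as luminescence.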

[18] = qHTS assay to identify small molecule agonists of the estrogen related receptor (ERR) signaling pathway (AID 1224820)
In short: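 Quantitative HTS of the LOPAC library used NTP ERR reporter cells treated 18 h at 37 C. Signal is luminescence after One-Glo addition and a 30 min room-temperature incubation.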

[19] = test system: estrogen-related receptor alpha (ERRalpha) with PGC-1alpha coactivator, human; experiment: qHTS assay to identify small molecule antagonists of the estrogen related receptor signaling pathway with the pleiotropic PPARgamma coactivator (PGC) (AID 1224821; calls by dose curve;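 further: series mostly up to about 46 µM; lower luminescence signal means antagonism of PGC/ERR signalling; nearly all actives have a fitted effect of over 50% in size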)
In short: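 Quantitative HTS for antagonism: PGC/ERR cells received compounds after 6 h attachment and were incubated 18 h at 37 C, with luminescence (One-Glo) as the endpoint.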

[20] = qHTS assay to identify small molecule agonists of the estrogen related receptor signaling pathway with the pleiotropic PPARgamma coactivator (PGC) (AID 1224823)
In short: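 Cell-based luciferase assay in the NTP-supplied PGC/ERR line, 2,000 cells/well; 18 h compound exposure at 37 C, luminescence after One-Glo.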

Measured: Potency

FC1(F)C(F)(F)C(F)(F)C2(F)C(F)(F)C(F)(F)C(F)(F)C(F)(F)C2(F)C1(F)F (configuration not stated)
not listed: [15] | [16] | [17] | [18] | [19] | [20]
inactive: all other assays above

ClC(Cl)(Br)Br
not listed: [15] | [16] | [17] | [18] | [19] | [20]
inactive: all other assays above

NC(=O)COCCN1CCN(C(c2ccccc2)c2ccc(Cl)cc2)CC1 (configuration not stated)
not listed: [6] | [15] | [16] | [17] | [18] | [19] | [20]
inactive: all other assays above

O=C(O)CNC(=O)c1ccc([N+](=O)[O-])cc1
not listed: [14] | [15] | [16] | [17] | [18] | [19] | [20]
inactive: all other assays above

Cc1cc2c(cc1S(N)(=O)=O)S(=O)(=O)CCC2
not listed: [15] | [16] | [17] | [18] | [19] | [20]
inactive: all other assays above

O=C1CCCN1C1CCCCC1
not listed: [6] | [15] | [16] | [17] | [18] | [19] | [20]
inactive: all other assays above

CN1CCC(=C2c3ccccc3CC(=O)c3sccc32)CC1
not listed: [6] | [12] | [13] | [17] | [18] | [19] | [20]
inactive: all other assays above

CCOC(=O)[C@H](CCc1ccccc1)N[C@@H](C)C(=O)N1[C@H](C(=O)O)C[C@@H]2CCC[C@@H]21
not listed: [15] | [16] | [17] | [18] | [19] | [20]
inactive: all other assays above

CCN(Cc1ccncc1)C(=O)C(CO)c1ccccc1 (configuration not stated)
not listed: [4] | [6] | [12] | [13] | [18] | [19] | [20]
inactive: all other assays above

CCCCCCCCCCCCCCCCC
not listed: [15] | [16] | [17] | [18] | [19] | [20]
inactive: all other assays above

OC1CCCCC1c1ccccc1 (configuration not stated)
not listed: [15] | [16] | [17] | [18] | [19] | [20]
inactive: all other assays above

CCO/C([O-])=N/c1c[n+](N2CCOCC2)no1
not listed: [4] | [9] | [10]
inactive: all other assays above

O=C(O)c1ccccc1OP(=O)(O)O
not listed: [15] | [16] | [17] | [18] | [19] | [20]
inactive: all other assays above

COc1ccc2c(c1)CCCC2=O
not listed: [4] | [14] | [15] | [16] | [18] | [19] | [20]
inactive: all other assays above

CCCN(CCC)CCc1cccc2c1CC(=O)N2
not listed: [4] | [6] | [12] | [13] | [18] | [19] | [20]
inactive: all other assays above

Cc1[nH]c(=O)c(C#N)cc1-c1ccc2nccn2c1
not listed: [6] | [12] | [13] | [17] | [18] | [19] | [20]
inactive: all other assays above

COc1ccc(CCN(C)CCCC(C#N)(c2cc(OC)c(OC)c(OC)c2)C(C)C)cc1OC (configuration not stated)
inactive: [1] | [2] | [3] | [17] | [15] | [16] | [6] | [9] | [10] | [11]
active: [5] 29.8 µM | [14] 2.11 µM

CC(=O)OCC(CCn1cnc2cnc(N)nc21)COC(C)=O
inactive: [1] | [2] | [3] | [4] | [15] | [5] | [6] | [7] | [8] | [11] | [14]
